Only a selection was taken, and hits are over-represented in it overall.
SF1 inhibitor: inhibitors of human nuclear receptor SF-1; Q13285; CHO-K1 Gal4-SF-1 LBD luciferase reporter; inhibition, % at 10 µM; 65,000 tested, 0.55% active; AID 525;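 active means inhibition above the mean inhibition of all tested compounds plus 3 SD, cut at about 48% in these data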;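 further: 0% = SF-1 transfected cells with DMSO and 100% = mock-transfected cells lacking SF-1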
Target sequence (Q13285 whole entry, looked up, the tested form may be a part): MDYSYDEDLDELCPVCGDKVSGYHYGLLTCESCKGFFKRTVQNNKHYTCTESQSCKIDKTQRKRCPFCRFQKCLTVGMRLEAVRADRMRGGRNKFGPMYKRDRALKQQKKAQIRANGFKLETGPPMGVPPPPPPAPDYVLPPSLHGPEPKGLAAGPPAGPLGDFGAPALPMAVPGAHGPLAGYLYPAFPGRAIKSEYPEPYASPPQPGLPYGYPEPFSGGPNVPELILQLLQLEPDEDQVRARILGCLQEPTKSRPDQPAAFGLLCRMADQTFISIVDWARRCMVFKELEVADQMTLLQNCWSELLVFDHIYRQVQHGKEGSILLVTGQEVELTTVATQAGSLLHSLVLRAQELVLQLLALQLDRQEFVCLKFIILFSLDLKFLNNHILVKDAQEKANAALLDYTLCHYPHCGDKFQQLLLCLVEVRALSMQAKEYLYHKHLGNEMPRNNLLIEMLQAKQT
The depositor's hits bear a star.

SMILES	SF1 inhibitor
Cc1cc(C)n2cc(CSc3nnnn3C)nc2n1	-6.9
CCc1ccc(-c2ccc(C(=O)O)cc2)nc1	-85.1
O=C1CCCC2=C1C(c1ccccc1)C1=C(CCCC1=O)O2	14.3
CCOc1ccc(-c2nc(CSCC(=O)NCc3ccco3)c(C)o2)cc1	94.5*
Nc1c(C(=O)NC2CCCC2)sc2nc(-c3cccs3)ccc12	-59.7
Cc1ccc2nc3c(cc(C#N)c(=O)n3CC3CCCO3)c(=O)n2c1 (centres undefined)	-1.7
Cc1cc(NO)nc(-c2ccc(Br)cc2)n1	-63.9
O=C(COC(=O)Cn1cnc2ccccc21)NCCC1=CCCCC1	-3.7
COc1cccc(-c2nnc(NC(=O)c3ccc(S(=O)(=O)N4CC(C)OC(C)C4)cc3)o2)c1 (centres undefined)	49.3*
Cc1ccc(-c2nnc(Nc3ccccc3)o2)cc1	67.9*
CCOC(=O)c1c(C)[nH]c(C(=O)C(C)OC(=O)c2cccc(OCc3c(C)noc3C)c2)c1C (centres undefined)	80.7*
CSc1nc(=NC(C)=O)ss1	18.0
CCC(OC(=O)c1ccco1)C(=O)NCc1ccco1 (centres undefined)	13.3
CCCc1ccc(-c2ccc(F)c(N)c2)nc1	60.1*
O=[n+]1c2c(n([O-])c3cc(F)c(F)cc31)CCCC2	6.6
CC(=O)c1cnc2cc(-c3ccccc3)nn2c1C	-49.8
CN1CC(=O)N(C)c2ncn(Cc3ccccc3)c2C1=O	21.3
CCN(CC)c1ccc(-c2nn3c(-c4cccnc4)nnc3s2)cc1	6.6
O=C(Nc1cccc(-c2nnc(-c3ccccc3)o2)c1)c1ccc(Br)o1	-67.0
CCCCN(CC)Cc1ccc(CNC(=O)Nc2ccc(OC)cc2OC)o1	-6.6
O=C(c1cc2c(=O)oc3ccccc3c2s1)N1CCN(c2ncccn2)CC1	-3.6
CCOC(=O)c1[nH]nc(N)c1NC(=O)c1ccc(Cl)cc1Cl	-27.2
O=C(CN1CCOc2ccccc21)NC1CC1	-19.5
Clc1cccc(-c2nc(-c3ccccn3)no2)c1	70.9*
c1ccc(-c2nc(NCc3ccco3)c3ccccc3n2)nc1	75.6*
SMILES	SF1 inhibitor
O=C(Nc1ccc2c(c1)OCCO2)c1ccc(Br)o1	-58.8
CC1N/C(=C\C(=O)c2ccccc2)N(O)C1(C)C (centres undefined)	-30.2
O=C(CCCC(=O)N(CC(=O)NC1CCCCC1)CC1CCCO1)Nc1ccccn1 (centres undefined)	-1.0
Clc1ccc(OCc2nc(-c3ccncc3)no2)c(Cl)c1	-85.7
COc1ccc2c(c1)[nH]c1c(N3CCN(Cc4ccc5c(c4)OCO5)CC3)ncnc12	74.1*
CCn1c(SCC(=O)Nc2nc3c(s2)CCCC3)nc2c1c(=O)n(C)c(=O)n2C	10.6
O=C(c1ccccc1F)N1CCN(S(=O)(=O)c2ccc(S(=O)(=O)N3CCCCC3)cc2)CC1	-6.6
CCOC(=O)Cn1nnc(-c2cccc(OC)c2)n1	5.9
CC(NC(=O)C1CCN(c2nnc(-n3cccc3)s2)CC1)C12CC3CC(CC(C3)C1)C2 (centres undefined)	-7.6
Nc1nc(N)c2sc3nc4c(cc3c2n1)CCC4	-57.1
CCOC(=O)c1c(N)sn(-c2ccccc2C)c1=S	-0.2
Cc1nnc(NC(=O)C2COc3ccccc3O2)s1 (centres undefined)	-51.5
CN(C1CCCCC1)S(=O)(=O)c1ccc(-n2cnnn2)cc1	26.3
COc1ccc(C)cc1NC(=O)NC1CCN(Cc2ccccc2)CC1	-1.2
c1ccn2c(Cc3nnc4ccccn34)nnc2c1	-11.3
CCc1nn2cc(-c3ccccc3)nc2s1	69.0*
COc1ccc(-n2nc3cc(C)c(N)c(Br)c3n2)cc1	-64.2
CCOCCCNC(=O)CS(=O)(=O)Cc1nc(-c2cccc(OC)c2)oc1C	-6.2
COCCn1c(SCC(=O)c2ccccc2)nc2c(c1=O)SC(C)C2 (centres undefined)	2.7
c1coc(-c2nnc(NC3=NCCC3)o2)c1	-61.4
COc1ccc(C(NC(C)=O)c2ccc3cccnc3c2O)c(OC)c1 (centres undefined)	82.2*
O=C(Nc1ccc(F)cc1)c1cccc2c1C(=O)N(Cc1ccccn1)C2	-11.7
Nc1ncnc2c1ncn2C1CCC(CO)C(O)C1 (centres undefined)	-0.7
CCOC(=O)N1CCC(NC(=O)c2cccc3c2C(=O)N(CCOC)C3)CC1	3.7
CCOC(=O)c1c(C)[nH]c(C(=O)COC(=O)C2CC2C)c1C (centres undefined)	-53.5
SMILES	SF1 inhibitor
CS(=O)(=O)c1nc(-c2cccs2)cc(C(F)(F)F)n1	70.3*
CCOc1ccc2[nH]c(S(=O)(=O)CC)nc2c1Cl	-9.0
COc1cccc(-c2nc(-c3ccc(NC(=O)c4cccnc4)cc3)no2)c1	-54.6
O=C(CSc1nnnn1C1CC2CCC1C2)Nc1ccnc2ccccc12 (centres undefined)	75.9*
N#C/C(C(=O)c1ccccc1)=C1/CCCCCN1	-60.7
CC(C(=O)NC1CCCC1)N(Cc1ccc2c(c1)OCO2)C(=O)c1snc(C(N)=O)c1N (centres undefined)	4.9
FC(F)(F)C(F)(F)C(F)(F)c1nnc2ccc(N3CCOCC3)nn12	7.9
